Source: PubChem BioAssay
A selection: hits, their analogues and other compounds. The true share with any hit is near 4.6%.
TIM10 inh – growth inhibitors of isogenic TIM10 control yeast, primary screen, counter-screen for tim10-1 yeast inhibitor project, luminescence, uHTS | S. cerevisiae TIM10 strain growth, BacTiter-Glo luminescence, 24 h | inhibition, % at 10 µM | 330,000 tested, 1.4% active;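 active = inhibition of 40% or more at the single tested concentration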;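 note: wild-type TIM10 isogenic control strain grown at permissive 25 °C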
tim10-1 inh – growth inhibitors of tim10-1 mutant yeast, primary screen, luminescence, uHTS | 330,000 tested, 2.2% active | AID 463190, 2010 | inhibition, % at 20 µM | S. cerevisiae tim10-1 ts strain growth, BacTiter-Glo, 24 h;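 active = inhibition of at least 40%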;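 note: mutant grown at 25 °C; 0% = DMSO wells with yeast and 100% = wells holding no yeast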
tim23-1 inh – growth inhibitors of tim23-1 mutant yeast, primary screen, luminescence, uHTS. S. cerevisiae tim23-1 growth, BacTiter-Glo luminescence, 24 h. inhibition, % at 20 µM. 330,000 tested, 1.3% active. AID 463212, 2010;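 active = growth inhibition of the mutant yeast at or above 50%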;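 note: temperature-sensitive mutant grown at 25 °C; plate controls were DMSO-treated mutant yeast for no effect and medium wells lacking yeast for full effect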
SKKanGAS inh – S. pyogenes SKKanGAS growth inhibitors in kanamycin, primary screen, streptokinase expression inhibitor project, SKKanGAS strain, BacTiter-Glo luminescence. 6 h. inhibition, % at 7.5 µM. AID 1662, 2009. 300,000 tested, 1.3% active;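 active = mean replicate score, as percent of positive control median, at least 50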;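 note: strain carries kanamycin resistance gene driven by streptokinase promoter and grows in 40 µg/ml kanamycin; loss of luminescence reflects streptokinase promoter inhibition or plain growth inhibition; 0% = median of DMSO wells and 100% = positive control at its reference dose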
NALP3 yeast inh – NALP3 inflammasome inhibitors in reconstituted yeast, primary screen, luminescence, uHTS; Yeast reconstituted NLRP3/ASC/caspase-1, beta-gal luminescence, 24 h; inhibition, % at 10 µM; 330,000 tested, 0.39% active; AID 2825, 2010;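 active = inhibition of 50% or more; inactive = inhibition below 50%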;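 note: plate controls were induced DMSO wells for no effect and uninduced yeast grown without galactose for full effect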
tim10 confirm – growth inhibitors of wild-type TIM10 yeast, confirmation, counter-screen for tim10-1 synthetic lethality project, single concentration, luminescence, S. cerevisiae; 4,600 tested, 63% active; shares compounds with TIM10 inh; S. cerevisiae tim10 strain growth, BacTiter-Glo luminescence, 24 h; inhibition, % at 10 µM; AID 463215, 2010;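 active = inhibition of yeast growth at or above a set limit in either of two replicates at 10 µM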;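 note: this counterscreen used the strain with wild-type TIM10; 0% = yeast with DMSO and 100% = medium wells lacking yeast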
tim23-1 confirm – tim23-1 mutant yeast growth inhibitors, confirmation, luminescence, single concentration; inhibition, % at 20 µM; shares compounds with tim23-1 inh; S. cerevisiae tim23-1 growth, BacTiter-Glo luminescence, 24 h; 4,400 tested, 83% active; AID 463218, 2010;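 active = inhibition above about 39% in either of two replicate wells at 20 µM, limit read from the data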;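 note: temperature-sensitive tim23-1 mutant grown at 25 °C; 0% = DMSO wells with yeast and 100% = medium wells without yeast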
An asterisk follows results filed as active; . = no result shown.

SMILES	TIM10 inh	tim10-1 inh	tim23-1 inh	SKKanGAS inh	NALP3 yeast inh	tim10 confirm	tim23-1 confirm
Nc1ncnc2c1ncn2[C@@H]1O[C@H](CO)C[C@@H]1O	-2	37	56*	13	44	.	59*
Cc1cccc(-c2nc(Nc3cccc(O)c3)c3ccccc3n2)c1	53*	6	78*	17	38	50*	24
Cc1cc(C(=O)Nc2ccc(Cl)cc2)n(-c2ccccc2)n1	11	28	22	-2	27	.	.
CC(C(=O)Nc1ccccc1F)N1CCN(S(=O)(=O)c2ccc(C(F)(F)F)cc2)CC1 (centres undefined)	15	29	23	.	22	.	.
O=C(Nc1ccc(Cl)c(S(=O)(=O)Nc2ccccc2Cl)c1)c1cccs1	45*	33	53*	1	-9	46*	69*
c1csc(-c2cn3ccc4ccccc4c3n2)c1	19	37	21	-1	28	.	.
O=C(Nc1ccc(N2CCN(c3ncccc3C(F)(F)F)CC2)nc1)c1cccs1	45*	37	67*	5	35	53*	82*
COc1cnc(-c2ccccn2)nc1Oc1ccc(Cl)c2ccccc12	53*	37	40	93*	34	41*	.
COc1ccccc1C1CCN(c2cc(O)ccc2[N+](=O)[O-])CC1	48*	36	60*	20	26	43*	60*
CCC(=O)NC(c1ccccc1OC)c1ccc2cccnc2c1O (centres undefined)	20	33	9	23	16	.	.
CCOc1cc(N2CCOCC2)c(OCC)cc1NC(=O)c1cccc(S(=O)(=O)N2CCOCC2)c1	5	2	8	.	10	.	.
O=C(O)Cn1c2c(c3ccccc31)CSc1ccc(Cl)cc1-2	.	.	.	-1	.	.	.
CCCC(=O)Nc1sc(C)c(-c2ccc(OC)cc2)c1C#N	-2	6	1	5	10	.	.
CCCCC(=O)Nc1cccc2c1C(=O)N(c1ccccc1)C2=O	43*	32	50*	-1	3	40*	52*
COc1cc(/C=C2\C(C)=C(C#N)c3nc(N)c(C#N)c(C)c32)ccc1OCC(=O)O	44*	39	61*	3	8	31*	48*
O=Cc1ccccc1OCCOc1ccc([N+](=O)[O-])cc1	76*	36	58*	-21	23	68*	90*
CC(=O)c1cccc(NC(=O)C2CCCCC2)c1	7	22	18	-4	20	.	.
CCCNC(=O)c1ccc2c(c1)ncn2-c1cc(C)cc(C)c1	42*	27	38	5	9	22	.
COc1ccc(C(=O)NC(=S)N(C)C2CCCCC2)cc1Br	42*	38	55*	73*	28	13	49*
O=C(Nc1nccs1)c1ccc2c(=O)n3c(nc2c1)CCCCC3	49*	6	52*	4	36	44*	66*
CCOC(=O)c1ccc2[nH]c(C)c(C)c2c1	15	13	25	-15	21	.	.
N/C(=N\OC(=O)Cc1ccccc1[N+](=O)[O-])c1cccc(Br)c1	51*	38	59*	25	7	59*	67*
CCOC(=O)CSc1nnc2c(n1)C1(C)CCC2C1(C)C (centres undefined)	2	23	18	0	-3	.	.
COc1cc(CCC(=O)OCc2nnc(-c3ccccc3)o2)cc(OC)c1OC	21	32	19	-1	-10	.	.
O=C(N/N=C/c1coc2ccc(Cl)cc2c1=O)c1ccncc1	-12	8	66*	9	14	.	56*
O=C(/C=C/c1cccc(F)c1)N1CCN(c2ccccn2)CC1	2	7	15	2	22	.	.
